In the library only some 2% were active in any assay of this set; here they are far more common.
FAS TE block: FAS thioesterase domain inhibitors, primary screen, biochemical, fluorescence intensity, uHTS. 360,000 tested, 0.67% active. AID 602261, 2012. inhibition, % at 15 µM. recombinant FAS-TE, OMFH fluorogenic substrate, fluorescence endpoint;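 active means compounds whose normalised, plate-corrected inhibition of enzyme fluorescence in the single-dose primary screen is 50% or more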
ADAM17 inh: ADAM17 inhibitors, primary screen, biochemical, QFRET; Disintegrin and metalloproteinase domain-containing protein 17 (Homo sapiens), P78536; recombinant ADAM17, EDANS/DABCYL FRET peptide cleavage; inhibition, % at 6.95 µM; 370,000 tested, 0.83% active; AID 720648, 2013;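 active means inhibition above the mean of compounds lying between control limits plus 3 SD, set per campaign, cut at about 8.5% in these data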
GC-A act: GC-A stimulated cGMP production enhancers – HEK293 GC-A cells, cGMP TR-FRET, EC30 ANP, primary screen; 0% at EC30 ANP, 100% saturating ANP; AID 1671463, 2021; 370,000 tested, 0.14% active; Atrial natriuretic peptide receptor 1 (Homo sapiens), P16066; activation, % at 10 µM; in the data active means activation above about 40%
ADAM10 inh: human ADAM10 inhibitors, primary screen, biochemical, QFRET, HTS; inhibition, % at 7 µM; 370,000 tested, 0.62% active; recombinant ADAM10, EDANS/DABCYL FRET peptide cleavage, 3 h; Disintegrin and metalloproteinase domain-containing protein 10 (Homo sapiens), O14672;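 active means inhibition above a per-campaign cutoff equal to the mean of compounds falling between control-based bounds plus 3 SD, cut at about 20% in these data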
GC-B act: human GC-B receptor activators, primary screen, HEK293 GC-B cells, cGMP TR-FRET, EC30 CNP; 370,000 tested, 0.11% active; Atrial natriuretic peptide receptor 2 (Homo sapiens), P20594; activation, % at 10 µM; 0% at EC30 CNP, 100% saturating CNP;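 active means activation at 10 µM reaching about 35% in either raw or pattern-adjusted values, limit read from the data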
ADAM10 ctr: ADAM10 inhibitors, counter-screen for ADAM17 exosite inhibitor project, biochemical, FRET, human ADAM10 | shares compounds with ADAM17 inh | recombinant ADAM10, EDANS/DABCYL FRET peptide cleavage, 3 h | inhibition, % at 6.95 µM | 2,900 tested, 47% active | AID 743256, 2014;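 active means mean inhibition over the triplicate runs exceeds the activity threshold set in the earlier primary screen, cut at about 20% in these data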
ADAM17 confirm: ADAM17 inhibitors, hit retest, confirmation, biochemical, QFRET peptide cleavage. shares compounds with ADAM17 inh. recombinant ADAM17, EDANS/DABCYL QFRET peptide cleavage. inhibition, % at 6.95 µM. 2,900 tested, 65% active;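 active means mean inhibition across replicates above the hit cutoff set in the primary screen, cut at about 8.5% in these data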
Of the large screens only hits and unclear results are named; the others gave an inactive call (follow-up assays come after a bar, where shown).

CC(C)Oc1ccc(C(=O)Nc2cccc(S(=O)(=O)N3CCCC3)c2)cc1	ADAM17 inh 9.0 | ADAM10 ctr inactive | ADAM17 confirm inactive
Cc1cc(C)cc(NC(=O)C(=O)NCCc2c[nH]c3ccccc23)c1	ADAM17 inh 10.9, ADAM10 inh 26.7 | ADAM10 ctr 20.7 | ADAM17 confirm 11.3
CC(C)(NO)/C(=N/O)c1cccs1	ADAM17 inh 9.2 | ADAM10 ctr inactive | ADAM17 confirm inactive
Cc1nc(SCc2nc3ccc(Cl)cc3[nH]2)c2oc3ccccc3c2n1	ADAM17 inh 9.8 | ADAM10 ctr inactive | ADAM17 confirm inactive
CC(C)(C)c1ccc(-c2nnc(SCC(=O)Nc3ccccc3-c3ccccc3)n2Cc2ccco2)cc1	ADAM17 inh 11.4 (no result: FAS TE block) | ADAM10 ctr 20.4 | ADAM17 confirm 17.1
O=C1c2ccccc2-c2onc3ccc(NCc4ccco4)c1c23	none (no result: ADAM17 inh, GC-A act, ADAM10 inh, GC-B act)
CC(C)[C@H]1/C(=C/C2CC2)N2C(=O)C[C@@H](c3ccccc3)N=C2N1Cc1ccc2c(c1)OCO2	none (no result: FAS TE block)
CN(c1ccc(C(=O)Nc2ccc3c(c2)OCCO3)cc1)S(C)(=O)=O	ADAM17 inh 9.4 | ADAM10 ctr inactive | ADAM17 confirm inactive
CCOc1ccc(-n2c(SCC(=O)Nc3ccccc3-c3ccccc3)nnc2-c2ccccc2)cc1	ADAM17 inh 9.6 (no result: FAS TE block) | ADAM10 ctr 37.7 | ADAM17 confirm 20.3
Cc1cccc(NS(=O)(=O)c2ccc3c(c2)Cc2cc(S(=O)(=O)Nc4cccc(C)c4C)ccc2-3)c1C	ADAM17 inh 10.6 | ADAM10 ctr inactive | ADAM17 confirm 10.3
COc1cc(/C=c2\s/c(=C(/C#N)C(=O)N3CCCC3)n(-c3ccccc3)c2=O)ccc1O	none
COc1ccc(S(=O)(=O)N(C)C[C@H]2Oc3ccc(NS(=O)(=O)c4ccccc4)cc3C(=O)N([C@H](C)CO)C[C@@H]2C)cc1	none
CCOC(=O)[C@@H]1[C@H]2COc3ccc(Br)cc3[C@H]2N2C(=O)N(c3ccc(Br)cc3)C(=O)[C@]12C	ADAM17 inh 9.2 | ADAM10 ctr 31 | ADAM17 confirm 21
COC(=O)[C@]12C[C@H](CC(=O)NCc3cccc(C(F)(F)F)c3)C(=O)N(CCc3ccc(OC)c(OC)c3)C1=C[C@H](C(C)(C)C)O[C@@H]2C	none (no result: FAS TE block)
Cc1cc(C)c(-c2cc(NC(=O)COC(=O)c3ccc(NC(=O)CC#N)cc3)n(-c3ccccc3)n2)cc1C	none
COc1ccc(CNC(=O)C[C@H]2C[C@H](C(=O)N3CCOCC3)[C@@]3(CCC4CCCC4)c4[nH]c5cc(-c6ccco6)ccc5c4CCN3C2=O)cc1OC	none
CC1(Cc2ccc(OC(F)(F)F)cc2)C(=O)Nc2ccc(OC(F)(F)F)cc21 (centres undefined)	ADAM17 inh 10.6 | ADAM10 ctr 50.8 | ADAM17 confirm 25.4
COc1ccc(NC(=O)CN2CCCC2c2cccs2)cc1S(=O)(=O)N1CCCCC1 (centres undefined)	ADAM17 inh 9.5 | ADAM10 ctr inactive | ADAM17 confirm inactive
FC(F)(F)c1cc(CCN2CCNC[C@@H]2CC2CCCCC2)cc(C(F)(F)F)c1	none
COC(=O)[C@]12C[C@H](CC(=O)N3CCC(c4ccccc4)CC3)C(=O)N(Cc3cccc4ccccc34)C1=C[C@H](C1CCCC1)O[C@@H]2C	none (no result: FAS TE block)
COC(=O)[C@]12CCCCC=C1N(Cc1ccc(OC)cc1)C(=O)[C@@H]2CC(=O)NCC1CCCCC1	none (no result: FAS TE block)
C=C(C)COc1ccc(-c2[nH]ncc2Oc2ccccc2OC)c(O)c1	none
COC(=O)C1=C(C)N(Cc2cccc(C(F)(F)F)c2)C(=NCc2ccccc2C(F)(F)F)NC1c1cccc(F)c1 (centres undefined)	ADAM17 inh 9.6 (no result: FAS TE block) | ADAM10 ctr 20.6 | ADAM17 confirm 17.5
Clc1ccc(N2COC3c4cccc5cccc(c45)C32)cc1 (centres undefined)	ADAM17 inh 9.2 | ADAM10 ctr inactive | ADAM17 confirm inactive
Cc1ccccc1-c1nc(S(=O)(=O)c2ccc(Br)cc2)c(NCc2cccnc2)o1	ADAM17 inh 9.9 | ADAM10 ctr inactive | ADAM17 confirm 25
CCCCc1c(-c2ccccc2OC)ncn1C(C)c1ccccc1 (centres undefined)	none (no result: FAS TE block)
C#CCN(C[C@@H]1[C@@H](OC(=O)NC2CC2)[C@@H](OC(=O)NC2CC2)CN(C(=O)OC(C)C)N1C(=O)OC(C)C)S(=O)(=O)c1ccc(C)cc1	none
CCOc1ccc(NC(=O)CN2CCCC2c2cccs2)cc1S(=O)(=O)N1CCCC1 (centres undefined)	none
COc1ccccc1NC(=S)N1C2CCC1CC(NC(=O)NC13CC4CC(CC(C4)C1)C3)C2 (centres undefined)	none
Cc1ccc(OCc2n[nH]c(=S)n2C2CCCCC2)cc1	none
COc1ccc(OC)c(-c2csc(NC(=O)Cc3ccc(F)cc3)n2)c1	ADAM17 inh 8.6 | ADAM10 ctr 31.9 | ADAM17 confirm 15.7
CC(=O)c1ccc([C@H](O)[C@H](C)C(=O)N(C)c2ccccc2)cc1	none (no result: FAS TE block)
CN(CC(=O)Nc1cccc(F)c1)C(=O)c1cn(-c2ccccc2)nc1-c1cccs1	none
CCOC(=O)C1(Cc2ccccc2)CCN(Cc2ccnc3ccccc23)CC1	none (no result: FAS TE block)
O=C(NNS(=O)(=O)c1ccc([N+](=O)[O-])cc1)c1ccccc1	none
C[C@H]1[C@H](NC(=O)c2ccc(Cl)c(C(F)(F)F)c2)CC[C@@]23CCCN2C(=O)CCC[C@@H]13	none (no result: FAS TE block)
C=CCn1c(SCC(=O)N(C)C)nc2cc(C(=O)O)ccc2c1=O	none
CCCCC[C@@H](C)N1C[C@@H](COCc2ccccc2)Oc2cc(N3CCC[C@H]3CO)ccc2S1(=O)=O	ADAM17 inh 9.9 | ADAM10 ctr 23.2 | ADAM17 confirm 15.2
COCCCNC(=O)Cn1nc(Cc2ccncc2)c2ccccc2c1=O	none (no result: FAS TE block)
COc1cc(/C=N/n2c(-c3ccc4c(c3)NC(=O)CO4)csc2=Nc2cccc(C)c2)ccc1O	ADAM17 inh 9.3 | ADAM10 ctr inactive | ADAM17 confirm 9.8
Cc1ccc(-c2csc(Nc3ccccn3)n2)cc1	ADAM17 inh 9.0 | ADAM10 ctr 27 | ADAM17 confirm 16
Cc1ccc(S(=O)(=O)N/N=C/c2cccc3nccnc23)cc1	ADAM17 inh 8.8 | ADAM10 ctr inactive | ADAM17 confirm inactive
Cc1cc(C)c(S(=O)(=O)N2CCCOC2CNC(=O)C(=O)NCCc2c[nH]c3ccccc23)c(C)c1 (centres undefined)	ADAM17 inh 8.6 | ADAM10 ctr 20.5 | ADAM17 confirm 11.7
O=C(N[C@H]1C/C=C\C[C@@H](CC(=O)N(CCO)Cc2ccccc2)C(=O)N[C@H](Cc2c[nH]c3ccccc23)COC1=O)OCC1c2ccccc2-c2ccccc21	ADAM17 inh 10.3 | ADAM10 ctr 21.0 | ADAM17 confirm 13.0

Source: PubChem
